Only some compounds are listed: those with a hit (about 3.3% of all), similar ones and a draw of the others.
Bst PK mod = modulators of Bacillus stearothermophilus pyruvate kinase; Potency, µM; AID 361; purified pyruvate kinase, luminescence ATP production; ribose 5-phosphate activator present at AC10; hit rate 1.2% among 51,000; in the data active = potency below about 11 µM; inconclusive = mostly about 12 µM to 25 µM;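 the screen sought inhibitors and activators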
GBA activity = alters purified human glucocerebrosidase activity | P04062 | purified enzyme, resorufin glucoside fluorescence (screen aimed at inhibitors), 20 min | Potency, µM | hit rate 1.1% among 48,000 | AID 360; in the data active = potency below about 15 µM; inconclusive = mostly about 16 µM to 33 µM;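 also: the screen sought inhibitors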
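Wild-type enzyme at 0.2 nM final in 50mM citric acid/KH2PO4, 10mM sodium taurocholate, 0.01% tween-20, pH 5.9, with resorufin beta-D-glucopyranoside at 30 uM final. Compounds titrated, 20 min at RT, red fluorescence read; AC50 from titration.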
GFP derepression = epigenetic modulators derepressing GFP locus in mouse cells; mouse C127i GFP locus derepression, cytometry, 30 h; Potency, µM (series often up to 46.1 µM); hit rate 0.09% among 68,000
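Derepression screen: silenced CMV-GFP reporter in murine C127i cells, 30 h compound incubation at 37 C, washed cells imaged by laser-scanning cytometer to enumerate GFP-expressing objects of 20 to 120 um.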
Ub-GFP proteasome = proteasome inhibitors stabilizing ubiquitin-GFP reporter; AID 526; 67,000 tested, under 10 active; Ubiquitin-GFP reporter cells, proteasome inhibition, GFP fluorescence; response scale: untreated = 0%, 10 µM MG-132 = 100%; Potency, µM (titrated, usually from 45.9 µM), hits mostly activators; active = well fitted activation curve with a large enough effect, not every such curve was filed as active; inconclusive = small, poorly fitted or top-dose-only effect, or another doubt; inactive = no such curve, though single readings can be large or run the other way
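U2OS Ub(G76V)-GFP reporter; O/N plating, 0.5% FBS; cpd 46 uM–2.9 nM, 4 h, 37 °C; GFP+ cell count, 488/515 nm; norm. to basal vs 10 uM MG-132; CRC fit.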
FLuc inh = blocks Photinus pyralis firefly luciferase activity. Potency, µM (highest dose often 57.1 µM), actives largely listed as inhibitors. P08659. purified firefly luciferase, luminescence, 8 min. AID 411. hit rate 2.2% among 72,000; also: nearly all actives have a fitted effect of over 40% in size
Target sequence (P08659 whole entry, looked up): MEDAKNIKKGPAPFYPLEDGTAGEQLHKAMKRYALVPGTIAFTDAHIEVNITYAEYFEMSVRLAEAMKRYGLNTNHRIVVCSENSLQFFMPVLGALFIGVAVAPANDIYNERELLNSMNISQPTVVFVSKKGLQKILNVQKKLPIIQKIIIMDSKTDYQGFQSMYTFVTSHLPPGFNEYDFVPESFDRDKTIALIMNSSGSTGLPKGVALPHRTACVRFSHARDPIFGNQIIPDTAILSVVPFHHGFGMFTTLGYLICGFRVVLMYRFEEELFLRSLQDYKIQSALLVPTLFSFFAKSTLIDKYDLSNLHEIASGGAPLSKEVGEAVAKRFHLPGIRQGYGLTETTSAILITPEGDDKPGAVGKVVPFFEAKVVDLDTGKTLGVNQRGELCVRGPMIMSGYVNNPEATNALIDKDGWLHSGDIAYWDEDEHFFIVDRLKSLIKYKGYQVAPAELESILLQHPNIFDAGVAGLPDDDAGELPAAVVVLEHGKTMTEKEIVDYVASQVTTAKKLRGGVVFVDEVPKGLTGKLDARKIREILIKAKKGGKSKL
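Firefly luciferase (PKLight detection mix) with 10 uM ATP in pH 7.2 imidazole buffer (KCl, MgCl2, Tween 20, BSA). Compounds tested across a concentration series (qHTS). Luminescence read after 8 min at ambient temperature.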
HBB splice mod = modulators of hemoglobin beta chain splicing; HBB splicing reporter cell assay, activation; EGFP reporter with mutant IVS2-654 intron; response scale: normalised to 500 nM splice-correcting PNA; Potency, µM (highest dose often 46.1 µM), hits mostly activators; hit rate 0.06% among 65,000
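HeLa cells stably expressing EGFP interrupted by mutant beta-globin intron 2 (IVS2-654), 500/well in 2% FCS. Treated with compound for 2 days at 37C. Splicing correction scored as total well GFP intensity (488 nm excitation, 500-520 nm emission); 500 nM antisense PNA served as control.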
Of the large screens only hits and unclear results are named; the others gave an inactive call; ! = not active in a repeat. Unless noted, calls follow the shape of the dose curve; as a rule, active = well fitted curve in the direction sought with a large enough effect; inconclusive = small, poorly fitted or top-dose-only effect, or another doubt; inactive = no such curve, though single readings can be large; an effect the other way counts as inactive or inconclusive.

Cc1oc(-c2ccccc2)cc1C(=O)Nc1cccc(C(=O)O)c1	none
NC(=S)NCCC[C@@H](N)C(=O)O	none (no result: Bst PK mod, GBA activity)
O=C1C(Cl)=C(N2CCOCC2)C(=O)N1CCc1ccccc1	none
CC(C)(C)c1ccc(-c2cc(N)n[nH]2)cc1	FLuc inh 13µM (no result: Bst PK mod, GBA activity, GFP derepression)
Fc1ccc(-c2cc3nc4c(c(N5CCOCC5)n3n2)CCCC4)cc1	none
COc1ccc(OC)c(NC(=O)c2ccc(NS(=O)(=O)c3c(C)noc3C)cc2)c1	GBA activity inconclusive
Cn1c(SCc2nc3ccccc3n2CCO)nc2ccccc21	none
CC(C)C(=O)Nc1ccc(NC(=O)c2cc3ccccc3o2)cc1	GBA activity 9.78
CC(C)c1ccc(NC(=O)c2csnn2)cc1	FLuc inh 5µM
Cc1csc(NC(=O)CCn2c(=O)sc3ccccc32)n1	none
CCCCCCCCCCCCC(=O)N1CCCC[C@H]1CNC(=O)[C@@H](N)CCCCN	none (no result: Bst PK mod, GBA activity, HBB splice mod)
COC(=O)[C@@]1(Cc2ccc(OC)cc2)[C@H]2c3cc(C(=O)N(C)C)n(CCN4CNCC4=O)c3C[C@H]2CN1C(=O)c1ccccc1	none (no result: Bst PK mod, GBA activity, GFP derepression, Ub-GFP proteasome, FLuc inh)
CSc1ncnc2nc[nH]c12	none (no result: Bst PK mod, GBA activity, GFP derepression)
COc1cc(SC)ccc1C(=O)Nc1ccon1	Bst PK mod inconclusive, FLuc inh 25µM
CCOC(=O)c1cnc2c(-c3ccccc3)c(C)nn2c1N	none
COc1ccccc1-c1nnc(Nc2nc3c(OC)cccc3s2)o1	FLuc inh inconclusive
S=C(c1ccc(-c2cccc(Cl)c2)o1)N1CCOCC1	FLuc inh 13µM (no result: Bst PK mod, GBA activity)
CCC1CO1 (stereo not given)	none (no result: Bst PK mod, GBA activity, GFP derepression, Ub-GFP proteasome, FLuc inh)
O=C(Nc1cccc(Br)c1)c1cc2ccccc2o1	FLuc inh 7.94µM (no result: Bst PK mod, GBA activity)
Cc1cccc(NC(=O)c2cc3ccccc3o2)c1	Bst PK mod inconclusive, FLuc inh 12.6µM
O=C(Nc1nnc(-c2ccccc2Cl)o1)c1ccco1	FLuc inh 13µM (no result: Bst PK mod)
CC(=O)NC(CC(C)C)C(=O)NC(Cc1ccccc1)C(N)=O (stereo not given)	none
Oc1c(CN2CCN(c3ccccn3)CC2)cc(Cl)c2cccnc12	GFP derepression 3.2µM
Cc1cccc(NC(=O)c2ccc(NS(=O)(=O)c3c(C)noc3C)cc2)c1	GBA activity 11.7
COc1cccc(-n2nnc3c(=O)n(Cc4ccccc4Cl)cnc32)c1	Bst PK mod 6.9
Oc1c(-c2cc(-c3ccco3)[nH]n2)ccc2ccccc12	Bst PK mod 8.3, FLuc inh 7.9µM
CN(C(=O)c1ccccc1C(=O)O)C1CC(C)(C)NC(C)(C)C1	none (no result: Bst PK mod, GBA activity, GFP derepression)
COc1ccc(-c2nc3cnc(OC)nc3n(Cc3cccs3)c2=O)cc1	none (no result: Bst PK mod, GBA activity)
CCOc1ccc(-c2nnc(-c3ccncc3)o2)cc1	Bst PK mod 2.1 (no result: HBB splice mod)
COc1ccccc1-c1ccc2ncnc(NCCN3CCOCC3)c2c1	none (no result: Bst PK mod, GBA activity)
COc1ccc(C(=O)Oc2c(CN3CCOCC3)cc(Cl)c3cccnc23)cc1	GFP derepression 7.9µM
c1ccc(-c2ccc(-c3nc(-c4cccnc4)no3)cc2)cc1	FLuc inh 3.2µM (no result: Bst PK mod, GBA activity)
COc1ccc(C(=O)N2CCC[C@@]3(CCN(c4cccc(-c5ccccc5)c4)C3)C2)cc1	none (no result: Bst PK mod, GBA activity)
CCS(=O)(=O)Nc1ccc(-c2nnc(SCC(=O)c3cccc(OC)c3)o2)cc1	GBA activity 11 (no result: HBB splice mod)
COc1cc(OC)c(-c2nc3cnccc3n2C)cc1OC	none
N#C/C(=C\c1ccc(O)c(O)c1)C(=O)Nc1ccccc1	FLuc inh 25.1µM! (no result: Bst PK mod, GBA activity)
CCOc1ccc2[nH]c(=O)c(CN(Cc3cccs3)Cc3nnnn3C(C)(C)CC)cc2c1	GBA activity 15
O=C(COC(=O)c1ccc2c(c1)OCO2)NCc1ccc(Cl)cc1	none
CC(=O)[C@H](CC(C)C)NC(=O)[C@@H](CC(C)C)NC(=O)[C@H](CC(C)C)NC(=O)OCc1ccccc1	Ub-GFP proteasome 0.79µM (no result: Bst PK mod, GBA activity, HBB splice mod)
Cc1nc2cnc(N(C)C)nc2n(-c2ccccc2)c1=O	none (no result: Bst PK mod, GBA activity)
C=C1CC[C@@H](O)C/C1=C/C=C1\CCC[C@]2(C)[C@@H]1CC[C@H]2[C@@H](C)/C=C\[C@@H](C)C(C)C	none (no result: Bst PK mod, GBA activity, HBB splice mod)
CC(C)CO/N=C1/C[C@@H](O)[C@@H](O)[C@@H]2[C@@H]3C(=O)N(C4CCCCC4)C(=O)[C@H]3CC[C@H]12	none (no result: Bst PK mod, GBA activity, GFP derepression, Ub-GFP proteasome)

Assay outcomes from PubChem BioAssay.
